Experiment [1] concerns the target Tyrosine-protein kinase CSK (Homo sapiens) (UniProt P41240). The note with it: at 1 µM.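 Further: each value is an averaged inhibition reading.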
For experiment [2], the target named is T1, Discoidin domain-containing receptor 2 (Homo sapiens) (UniProt Q16832).
T1 sequence (whole entry): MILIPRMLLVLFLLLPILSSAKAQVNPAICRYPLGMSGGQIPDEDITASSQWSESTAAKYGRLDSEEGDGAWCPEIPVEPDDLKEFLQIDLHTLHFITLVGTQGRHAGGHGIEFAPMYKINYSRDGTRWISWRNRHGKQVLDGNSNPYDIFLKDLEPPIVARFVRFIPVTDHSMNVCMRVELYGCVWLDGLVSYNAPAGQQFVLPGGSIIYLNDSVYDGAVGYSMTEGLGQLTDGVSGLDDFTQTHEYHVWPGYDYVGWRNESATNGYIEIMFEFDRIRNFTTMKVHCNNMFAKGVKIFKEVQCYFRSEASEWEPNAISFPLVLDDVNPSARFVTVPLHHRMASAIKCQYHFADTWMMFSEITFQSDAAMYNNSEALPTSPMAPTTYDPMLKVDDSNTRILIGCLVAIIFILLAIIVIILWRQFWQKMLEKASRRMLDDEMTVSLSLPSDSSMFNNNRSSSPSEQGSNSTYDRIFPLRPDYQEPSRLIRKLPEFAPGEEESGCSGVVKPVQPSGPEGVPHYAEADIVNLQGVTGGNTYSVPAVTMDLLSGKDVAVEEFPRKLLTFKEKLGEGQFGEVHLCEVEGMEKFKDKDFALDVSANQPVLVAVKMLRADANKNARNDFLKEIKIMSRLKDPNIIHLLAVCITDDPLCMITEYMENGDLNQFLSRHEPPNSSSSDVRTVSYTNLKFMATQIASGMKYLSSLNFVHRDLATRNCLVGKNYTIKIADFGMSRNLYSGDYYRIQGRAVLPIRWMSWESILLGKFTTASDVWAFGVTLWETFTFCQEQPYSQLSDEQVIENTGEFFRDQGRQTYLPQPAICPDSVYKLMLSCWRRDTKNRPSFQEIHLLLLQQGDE
Conditions: at 0.1 µM.

Experiment [3] deals with T1, Discoidin domain-containing receptor 2 (Homo sapiens). The note with it: at 1 µM.
Experiment [4] addresses Epidermal growth factor receptor (Homo sapiens) (UniProt P00533). The note with it: at 0.1 µM.
For experiment [5] the target is unchanged. Conditions: at 1 µM.
Experiment [6] deals with Epidermal growth factor receptor (Homo sapiens), P00533 [L858R]. Conditions: at 0.1 µM.
For experiment [7] the test system is unchanged. Conditions: at 1 µM.
Experiment [8] concerns Epidermal growth factor receptor (Homo sapiens), P00533 [L861Q]. The note with it: at 0.1 µM.
Experiment [9] has the same test system. The note with it: at 1 µM.
The test system of experiment [10] is Epidermal growth factor receptor (Homo sapiens), P00533 [T790M]. The note with it: at 0.1 µM.
Experiment [11] has the same test system. Conditions: at 1 µM.
Experiment [12] concerns Epidermal growth factor receptor (Homo sapiens), P00533 [L858R,T790M]. The note with it: at 0.1 µM.
Experiment [13] has the same test system. Conditions: at 1 µM.
For experiment [14], the target named is Ephrin type-A receptor 2 (Homo sapiens) (UniProt P29317). The note with it: at 0.1 µM.
For experiment [15] the target is unchanged. The note with it: at 1 µM.
The target in experiment [16] is T2, Ephrin type-A receptor 3 (Homo sapiens) (UniProt P29320).
T2 sequence (whole entry): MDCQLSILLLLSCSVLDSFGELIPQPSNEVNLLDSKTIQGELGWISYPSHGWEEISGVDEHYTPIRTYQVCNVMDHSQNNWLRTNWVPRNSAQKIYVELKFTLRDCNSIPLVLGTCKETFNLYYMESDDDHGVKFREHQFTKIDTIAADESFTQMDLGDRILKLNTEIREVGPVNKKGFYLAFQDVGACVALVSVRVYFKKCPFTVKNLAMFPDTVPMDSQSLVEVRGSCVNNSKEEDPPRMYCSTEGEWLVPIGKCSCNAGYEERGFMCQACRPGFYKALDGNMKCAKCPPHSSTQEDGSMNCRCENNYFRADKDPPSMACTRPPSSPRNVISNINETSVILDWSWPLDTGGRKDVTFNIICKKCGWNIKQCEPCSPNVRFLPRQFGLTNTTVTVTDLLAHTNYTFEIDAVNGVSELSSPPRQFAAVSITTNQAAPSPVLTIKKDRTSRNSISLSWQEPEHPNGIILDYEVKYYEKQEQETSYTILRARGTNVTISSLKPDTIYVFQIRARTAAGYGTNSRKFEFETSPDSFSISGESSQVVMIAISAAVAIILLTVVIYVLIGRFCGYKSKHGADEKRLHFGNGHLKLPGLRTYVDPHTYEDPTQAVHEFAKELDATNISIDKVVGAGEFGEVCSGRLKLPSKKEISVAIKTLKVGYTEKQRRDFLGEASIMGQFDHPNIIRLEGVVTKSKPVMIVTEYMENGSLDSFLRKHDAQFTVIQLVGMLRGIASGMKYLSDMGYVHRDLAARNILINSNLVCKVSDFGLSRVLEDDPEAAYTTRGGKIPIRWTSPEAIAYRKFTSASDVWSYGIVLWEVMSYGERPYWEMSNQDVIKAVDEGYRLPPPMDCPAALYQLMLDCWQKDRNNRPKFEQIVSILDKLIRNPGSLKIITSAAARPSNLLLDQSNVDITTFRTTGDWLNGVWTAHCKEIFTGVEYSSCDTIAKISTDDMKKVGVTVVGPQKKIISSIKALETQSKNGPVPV
The note with it: at 0.1 µM.

Experiment [17] deals with T2, Ephrin type-A receptor 3 (Homo sapiens). The note with it: at 1 µM.
Experiment [18] has as its target Ephrin type-A receptor 4 (Homo sapiens) (UniProt P54764). The note with it: at 0.1 µM.
Experiment [19] has the same target. Conditions: at 1 µM.
The target in experiment [20] is T3, Ephrin type-B receptor 2 (Homo sapiens) (UniProt P29323).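 Further: reported as mean inhibition of EPHB2, from the GSK PKIS dataset.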
T3 sequence (whole entry): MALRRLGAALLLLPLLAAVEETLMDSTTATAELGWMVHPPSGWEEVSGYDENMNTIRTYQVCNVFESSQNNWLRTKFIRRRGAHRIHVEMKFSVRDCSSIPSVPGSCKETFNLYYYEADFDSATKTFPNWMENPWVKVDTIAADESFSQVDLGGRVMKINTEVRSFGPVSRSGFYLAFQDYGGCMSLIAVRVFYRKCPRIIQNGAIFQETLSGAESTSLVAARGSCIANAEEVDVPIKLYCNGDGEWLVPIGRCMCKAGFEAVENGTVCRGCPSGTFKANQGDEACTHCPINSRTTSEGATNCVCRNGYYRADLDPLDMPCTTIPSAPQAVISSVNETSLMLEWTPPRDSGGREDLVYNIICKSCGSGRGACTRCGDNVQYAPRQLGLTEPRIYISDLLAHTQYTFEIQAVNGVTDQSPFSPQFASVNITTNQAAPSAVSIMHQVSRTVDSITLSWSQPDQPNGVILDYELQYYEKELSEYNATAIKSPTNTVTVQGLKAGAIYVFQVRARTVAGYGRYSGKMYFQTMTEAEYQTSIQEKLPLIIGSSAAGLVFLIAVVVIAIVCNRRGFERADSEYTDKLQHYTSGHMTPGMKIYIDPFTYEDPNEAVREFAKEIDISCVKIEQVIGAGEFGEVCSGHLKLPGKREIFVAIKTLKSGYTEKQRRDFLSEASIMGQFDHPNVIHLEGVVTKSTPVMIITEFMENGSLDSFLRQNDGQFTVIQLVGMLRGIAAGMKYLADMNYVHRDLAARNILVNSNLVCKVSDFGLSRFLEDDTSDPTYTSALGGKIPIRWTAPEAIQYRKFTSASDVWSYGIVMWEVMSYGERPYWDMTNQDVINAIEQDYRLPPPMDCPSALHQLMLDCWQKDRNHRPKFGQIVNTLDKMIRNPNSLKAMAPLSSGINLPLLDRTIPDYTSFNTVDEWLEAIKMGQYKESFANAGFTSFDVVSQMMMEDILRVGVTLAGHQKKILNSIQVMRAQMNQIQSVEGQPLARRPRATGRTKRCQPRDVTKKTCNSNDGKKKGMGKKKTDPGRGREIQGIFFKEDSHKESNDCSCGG
Conditions: at 0.1 µM.

A word on the inhibition: it is the relative decrease from the control value, in per cent.

Epidermal growth factor receptor (Homo sapiens), P00533 [L858R,T790M], sequence (P00533 whole entry T790M/L858R, looked up): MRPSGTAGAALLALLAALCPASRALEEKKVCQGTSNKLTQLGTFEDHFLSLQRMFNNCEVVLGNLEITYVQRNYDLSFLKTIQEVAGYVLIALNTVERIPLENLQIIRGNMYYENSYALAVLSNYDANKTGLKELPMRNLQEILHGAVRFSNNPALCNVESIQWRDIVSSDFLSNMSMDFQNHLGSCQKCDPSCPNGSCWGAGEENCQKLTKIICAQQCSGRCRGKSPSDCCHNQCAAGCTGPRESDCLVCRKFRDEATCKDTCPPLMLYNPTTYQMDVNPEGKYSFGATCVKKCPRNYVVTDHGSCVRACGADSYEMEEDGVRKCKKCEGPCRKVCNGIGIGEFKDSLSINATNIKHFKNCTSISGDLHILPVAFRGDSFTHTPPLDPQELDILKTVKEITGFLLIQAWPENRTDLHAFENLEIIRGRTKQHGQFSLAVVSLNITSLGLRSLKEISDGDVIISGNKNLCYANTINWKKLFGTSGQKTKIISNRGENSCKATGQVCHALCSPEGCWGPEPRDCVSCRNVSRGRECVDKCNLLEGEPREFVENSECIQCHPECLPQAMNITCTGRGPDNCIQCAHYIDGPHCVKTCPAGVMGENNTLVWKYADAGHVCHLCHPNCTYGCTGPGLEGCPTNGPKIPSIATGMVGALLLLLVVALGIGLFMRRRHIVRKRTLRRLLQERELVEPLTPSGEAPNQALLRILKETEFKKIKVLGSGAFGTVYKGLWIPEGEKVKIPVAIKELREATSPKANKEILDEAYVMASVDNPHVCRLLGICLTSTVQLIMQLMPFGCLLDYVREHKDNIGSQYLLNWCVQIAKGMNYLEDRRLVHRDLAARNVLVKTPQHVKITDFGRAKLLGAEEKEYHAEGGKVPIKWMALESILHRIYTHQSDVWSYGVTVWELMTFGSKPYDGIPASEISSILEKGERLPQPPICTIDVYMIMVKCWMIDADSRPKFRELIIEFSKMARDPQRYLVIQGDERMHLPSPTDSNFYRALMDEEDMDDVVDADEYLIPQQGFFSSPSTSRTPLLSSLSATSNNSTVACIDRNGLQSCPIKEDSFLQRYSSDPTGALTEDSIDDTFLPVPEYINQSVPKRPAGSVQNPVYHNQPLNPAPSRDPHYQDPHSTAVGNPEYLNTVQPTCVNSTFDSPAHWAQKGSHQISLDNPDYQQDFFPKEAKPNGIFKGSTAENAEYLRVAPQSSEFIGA
Tyrosine-protein kinase CSK (Homo sapiens), sequence (P41240 2-450 limits assumed): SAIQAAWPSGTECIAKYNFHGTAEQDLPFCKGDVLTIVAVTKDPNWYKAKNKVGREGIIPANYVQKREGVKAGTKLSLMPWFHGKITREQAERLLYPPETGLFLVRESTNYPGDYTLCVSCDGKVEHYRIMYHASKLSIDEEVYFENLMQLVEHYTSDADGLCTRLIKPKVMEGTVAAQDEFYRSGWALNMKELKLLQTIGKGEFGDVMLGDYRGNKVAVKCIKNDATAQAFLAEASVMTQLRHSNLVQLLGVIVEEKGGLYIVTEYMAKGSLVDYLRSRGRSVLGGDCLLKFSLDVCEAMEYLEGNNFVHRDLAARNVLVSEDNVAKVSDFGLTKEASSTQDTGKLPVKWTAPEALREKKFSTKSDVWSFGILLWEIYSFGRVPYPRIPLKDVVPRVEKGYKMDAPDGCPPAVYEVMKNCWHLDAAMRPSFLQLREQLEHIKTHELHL
Epidermal growth factor receptor (Homo sapiens), sequence (P00533 whole entry): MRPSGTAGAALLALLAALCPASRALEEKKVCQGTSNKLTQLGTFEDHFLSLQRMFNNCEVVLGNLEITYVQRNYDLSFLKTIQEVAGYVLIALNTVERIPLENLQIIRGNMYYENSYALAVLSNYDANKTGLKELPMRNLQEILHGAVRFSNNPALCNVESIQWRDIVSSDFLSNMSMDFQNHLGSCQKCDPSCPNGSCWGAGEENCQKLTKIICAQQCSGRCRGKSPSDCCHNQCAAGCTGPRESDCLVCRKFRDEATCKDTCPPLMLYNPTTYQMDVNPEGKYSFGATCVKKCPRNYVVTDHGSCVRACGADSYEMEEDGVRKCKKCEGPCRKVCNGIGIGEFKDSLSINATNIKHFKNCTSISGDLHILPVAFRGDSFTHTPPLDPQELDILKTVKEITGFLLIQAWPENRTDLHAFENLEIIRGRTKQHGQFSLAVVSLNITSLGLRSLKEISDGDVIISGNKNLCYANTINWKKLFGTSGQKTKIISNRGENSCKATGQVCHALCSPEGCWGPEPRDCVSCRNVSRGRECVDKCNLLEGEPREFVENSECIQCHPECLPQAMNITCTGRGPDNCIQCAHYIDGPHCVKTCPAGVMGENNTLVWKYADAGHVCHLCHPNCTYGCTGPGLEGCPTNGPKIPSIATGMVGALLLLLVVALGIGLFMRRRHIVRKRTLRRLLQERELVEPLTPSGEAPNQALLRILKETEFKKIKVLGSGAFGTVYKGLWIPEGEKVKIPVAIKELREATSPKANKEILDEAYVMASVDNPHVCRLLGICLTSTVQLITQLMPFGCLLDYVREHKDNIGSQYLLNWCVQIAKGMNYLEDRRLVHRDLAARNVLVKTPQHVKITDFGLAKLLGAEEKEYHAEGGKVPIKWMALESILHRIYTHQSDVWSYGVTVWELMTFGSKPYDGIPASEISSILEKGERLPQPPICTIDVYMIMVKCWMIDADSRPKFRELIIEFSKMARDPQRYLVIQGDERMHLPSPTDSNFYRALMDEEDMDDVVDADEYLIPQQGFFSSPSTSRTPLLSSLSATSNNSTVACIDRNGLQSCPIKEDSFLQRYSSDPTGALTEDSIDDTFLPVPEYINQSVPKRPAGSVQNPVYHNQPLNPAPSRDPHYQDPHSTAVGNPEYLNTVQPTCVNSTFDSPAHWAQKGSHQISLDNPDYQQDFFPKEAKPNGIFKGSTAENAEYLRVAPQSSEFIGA
Epidermal growth factor receptor (Homo sapiens), P00533 [L861Q], sequence (P00533 whole entry L861Q): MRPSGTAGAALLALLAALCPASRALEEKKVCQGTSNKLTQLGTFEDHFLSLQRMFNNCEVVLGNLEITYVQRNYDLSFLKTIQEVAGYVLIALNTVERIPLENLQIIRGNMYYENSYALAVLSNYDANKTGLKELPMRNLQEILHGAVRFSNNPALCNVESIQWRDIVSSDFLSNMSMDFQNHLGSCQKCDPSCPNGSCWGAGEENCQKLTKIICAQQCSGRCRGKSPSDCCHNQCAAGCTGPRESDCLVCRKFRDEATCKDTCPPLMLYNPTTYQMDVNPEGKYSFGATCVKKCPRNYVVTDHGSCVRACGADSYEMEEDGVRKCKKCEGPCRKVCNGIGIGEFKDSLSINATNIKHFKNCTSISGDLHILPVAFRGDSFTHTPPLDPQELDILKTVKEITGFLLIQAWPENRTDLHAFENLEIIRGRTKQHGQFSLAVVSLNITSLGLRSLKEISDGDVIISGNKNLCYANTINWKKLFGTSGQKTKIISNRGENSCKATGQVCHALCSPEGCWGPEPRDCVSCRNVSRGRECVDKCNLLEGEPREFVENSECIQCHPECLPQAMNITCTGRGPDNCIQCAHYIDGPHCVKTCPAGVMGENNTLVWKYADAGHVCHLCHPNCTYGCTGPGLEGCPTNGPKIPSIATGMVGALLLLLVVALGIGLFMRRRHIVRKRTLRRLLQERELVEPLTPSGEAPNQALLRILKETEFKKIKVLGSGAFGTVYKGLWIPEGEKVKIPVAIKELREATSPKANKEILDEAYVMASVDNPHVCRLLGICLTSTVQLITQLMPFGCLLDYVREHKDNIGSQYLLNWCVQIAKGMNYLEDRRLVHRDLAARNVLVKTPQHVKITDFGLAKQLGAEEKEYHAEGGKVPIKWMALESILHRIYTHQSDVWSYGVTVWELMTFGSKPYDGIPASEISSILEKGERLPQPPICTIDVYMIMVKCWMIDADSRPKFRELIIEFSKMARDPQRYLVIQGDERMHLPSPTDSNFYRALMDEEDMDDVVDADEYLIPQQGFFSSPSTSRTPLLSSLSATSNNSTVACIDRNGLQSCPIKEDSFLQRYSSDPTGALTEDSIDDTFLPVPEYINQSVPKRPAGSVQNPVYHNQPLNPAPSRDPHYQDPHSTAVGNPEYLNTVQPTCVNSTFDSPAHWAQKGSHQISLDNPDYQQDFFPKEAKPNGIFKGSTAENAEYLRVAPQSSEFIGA
Ephrin type-A receptor 4 (Homo sapiens), sequence (P54764 whole entry): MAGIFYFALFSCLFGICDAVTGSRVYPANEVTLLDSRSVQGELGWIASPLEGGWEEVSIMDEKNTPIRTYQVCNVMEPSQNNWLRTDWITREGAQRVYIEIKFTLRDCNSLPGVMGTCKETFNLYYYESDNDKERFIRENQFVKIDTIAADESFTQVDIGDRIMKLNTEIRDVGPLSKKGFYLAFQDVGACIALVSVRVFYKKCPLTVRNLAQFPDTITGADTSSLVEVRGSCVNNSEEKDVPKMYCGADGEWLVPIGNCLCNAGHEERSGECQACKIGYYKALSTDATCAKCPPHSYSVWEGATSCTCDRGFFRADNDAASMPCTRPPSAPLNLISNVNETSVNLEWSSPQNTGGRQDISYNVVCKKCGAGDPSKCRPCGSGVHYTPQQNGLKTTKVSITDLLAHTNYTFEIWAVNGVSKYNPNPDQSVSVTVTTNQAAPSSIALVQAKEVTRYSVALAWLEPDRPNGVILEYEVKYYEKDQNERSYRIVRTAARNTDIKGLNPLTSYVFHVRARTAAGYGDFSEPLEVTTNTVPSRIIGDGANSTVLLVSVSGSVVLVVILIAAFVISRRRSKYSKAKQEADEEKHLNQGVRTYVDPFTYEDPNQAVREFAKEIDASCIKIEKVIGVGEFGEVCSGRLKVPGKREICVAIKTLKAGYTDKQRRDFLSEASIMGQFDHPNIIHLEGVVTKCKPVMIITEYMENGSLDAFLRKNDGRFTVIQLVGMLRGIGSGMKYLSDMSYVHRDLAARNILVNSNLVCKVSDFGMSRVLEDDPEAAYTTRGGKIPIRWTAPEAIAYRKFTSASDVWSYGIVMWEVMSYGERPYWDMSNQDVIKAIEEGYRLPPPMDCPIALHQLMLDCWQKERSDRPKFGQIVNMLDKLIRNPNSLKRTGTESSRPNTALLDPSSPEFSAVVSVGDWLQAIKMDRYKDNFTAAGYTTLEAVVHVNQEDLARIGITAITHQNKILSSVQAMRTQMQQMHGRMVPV

Consider `CNC(=O)c1cncc(/C=C/c2c(C)cccc2C)c1`, for which the inhibition was 24.6% in [1]; 7.93% in experiment [2]; 36.8% in experiment [3]; -2.83% in experiment [4]; 5.96% in experiment [5]; 7.48% in [6]. For the same molecule, the inhibition in experiment [7] is 41.4%; in [8], 1.86%; in experiment [9], 8.46%; in experiment [10], -0.41%; in experiment [11], 0.11%; in experiment [12] it was 0.33%. The inhibition in experiment [13] came to 1.36%; in [14], 8.07%; in experiment [15] it was 44.4%; in experiment [16], 2.95%; in experiment [17], 16.1%; in experiment [18], 25.5%. The inhibition stood at 80.9% in [19] and 23.2% in experiment [20].
Regarding `O=C1Nc2ccc(I)cc2C1=Cc1cc(Br)c(O)c(Br)c1`, the inhibition is 4.94% in experiment [1]; 1.45% in [2]; 3.44% in experiment [3]; 2.85% in [4]; -1.18% in [5]; -1.9% in experiment [6]. Also, the inhibition is 2.8% in experiment [7]; 2.43% in experiment [8]; 3.74% in [9]; 0.08% in [10]; 1.77% in experiment [11]; -1.49% in [12]. For the same molecule, the inhibition was -1.12% in experiment [13]; 1.35% in [14]; 1.12% in experiment [15]; 1.79% in experiment [16]; 4.64% in experiment [17]; 7.31% in experiment [18]. Besides, the inhibition in experiment [19] turned out to be 9.77%; in experiment [20], 5.47%.
Regarding `NS(=O)(=O)c1ccc(N/N=C2\C(=O)Nc3ccc(C(=O)NCCCn4ccnc4)cc32)cc1`, the inhibition in [1] amounted to 6.51%; in experiment [2], 0.72%; in experiment [3] it was 1.93%; in experiment [4], 3.44%; in experiment [5], 5.59%; in experiment [6], 0.2%. In addition, the inhibition in experiment [7] is 6.95%; in [8] it was 1.73%; in experiment [9], 5.08%; in experiment [10], 2.53%; in experiment [11], 5.05%; in experiment [12] it was 1.54%. Also, the inhibition in experiment [13] is 4.72%; in experiment [14], 0.32%; in experiment [15] it was 2.41%; in experiment [16] it was 1.95%; in [17] it was 4.65%; in [18], 9.78%. The figures for the inhibition in [19] and in [20] were 18.2% and 5.33%, respectively.
`Fc1ccc(-c2ncn(C3CCNCC3)c2-c2ccnc(Oc3ccc(Oc4ccccc4)cc3)n2)cc1`: the inhibition in [1] was 3.28%; in [2], 2.83%; in experiment [3], 14.8%; in experiment [4], 2.08%; in [5], 4.02%; in experiment [6], -0.18%. For the same molecule, the inhibition in experiment [7] stood at 11.3%; in [8] it was 2.06%; in experiment [9], 6.3%; in [10], 1.46%; in experiment [11] it was 4.11%; in [12], 1.7%. Further, the inhibition in experiment [13] came to 6.06%; in experiment [14] it was 1.86%; in experiment [15] it was 1.01%; in [16], 2.44%; in experiment [17] it was 4.03%; in experiment [18] it was 6.9%. Also, the inhibition worked out at 7.87% in experiment [19] and 7.52% in experiment [20].
For the molecule `COc1ccc(C2=C(N3CCc4ccccc43)C(=O)NC2=O)cc1`, the inhibition in experiment [1] is 9.3%; in experiment [2], 1.75%; in [3], 1.87%; in experiment [4] it was 1.18%; in [5] it was 3.59%; in [6], 7.35%. Further, the inhibition in experiment [7] was found to be 7.13%; in [8], 4.49%; in experiment [9] it was 6.05%; in experiment [10] it was 3.62%; in experiment [11], 2.96%; in experiment [12] it was 1.12%. Also, the inhibition in [13] is 2.08%; in experiment [14], 2.52%; in experiment [15], 0.56%; in experiment [16], 7.52%; in [17] it was 5.91%; in experiment [18], 10.6%. In addition, the inhibition in experiment [19] is 12.4%; in [20], 11%.
For the molecule `CS(=O)(=O)CCNCc1ccc(-c2ccc3ncnc(Nc4ccc(OCc5ccccc5)c(Br)c4)c3c2)o1`, the inhibition in experiment [1] was 4.59%; in experiment [2], 1.43%; in [3], 1.04%; in [4] it was 69.5%; in [5], 81.6%; in experiment [6] it was 49.3%. Further, the inhibition in experiment [7] amounted to 91.2%; in [8] it was 48.1%; in experiment [9] it was 83.7%; in [10], 4.96%; in experiment [11], 15.8%; in experiment [12], 1.22%. For the same molecule, the inhibition was -0.73% in [13]; -1.09% in experiment [14]; -2.25% in experiment [15]; 1.29% in experiment [16]; 1.45% in [17]; 7% in experiment [18]. Also, the inhibition was determined as 10.9% in experiment [19] and 7.88% in [20].
As to `CCc1ccc(Oc2nccc(-c3c(-c4ccc(F)cc4)ncn3C3CCNCC3)n2)cc1`, the inhibition is 10.3% in [1]; 1.91% in experiment [2]; 3.52% in experiment [3]; 2.21% in experiment [4]; 7.66% in experiment [5]; 3.05% in [6]. The inhibition in [7] is 15.9%; in experiment [8] it was 1.97%; in [9], 5.92%; in experiment [10], 0.57%; in experiment [11], 4.64%; in experiment [12], 0.15%. Further, the inhibition in experiment [13] is 8.07%; in [14], 0.72%; in experiment [15], -0.17%; in [16] it was 4.68%; in experiment [17], 4.67%; in experiment [18], 9.41%. Also, the inhibition is 10.6% in experiment [19] and 4.76% in experiment [20].
